According to PubChem BioAssay AID1159580 (chemical genetic matrix, 2015):
Screen size: about 5,500 compounds; about 2,000 (36%) were called active. Roughly 18% stayed inconclusive and do not appear here. No stated cut-off is given here; in the data, active means normalized growth mostly below about 0.91 (no sharp cut-off); inconclusive means no clear call, values can overlap the other calls; inactive means mostly above about 0.92. Some of the results follow.

Assay: chemical genetic growth profiling, strain panel (AID 1159580);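 further: tested at 20 µM; growth read once vehicle control cultures reached saturation at 30 °C; 1 = growth at the plate median or of vehicle wells; lower values mean less growth of the strain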
Conditions: S. cerevisiae deletion strains, growth OD
[1] = locus YAR019C, strain CDC15, hits give low values
[2] = locus YBL105C, strain PKC1, hits give low values
[3] = locus YBR135W, strain CKS1, hits give low values
[4] = locus YBR136W, strain MEC1, hits give low values
[5] = locus YBR160W, strain CDC28, hits give low values
[6] = locus YDL017W, strain CDC7, hits give low values
[7] = locus YDL028C, strain MPS1, hits give low values
[8] = locus YDL101C, strain DUN1, hits give low values
[9] = locus YDL108W, strain KIN28, hits give low values
[10] = locus YDL132W, strain cdc53, hits give low values
[11] = locus YDL214C, strain PRR2, hits give low values
[12] = locus YDR052C, strain DBF4, hits give low values
[13] = locus YDR054C, strain cdc34, hits give low values
[14] = locus YDR226W, strain ADK1, hits give low values
[15] = locus YDR477W, strain SNF1, hits give low values
[16] = locus YER123W, strain YCK3, hits give low values
[17] = locus YER133W, strain GLC7, hits give low values
[18] = locus YFL009W, strain cdc4, hits give low values
[19] = locus YFL029C, strain CAK1, hits give low values
[20] = locus YFR003C, strain YPI1, hits give low values
[21] = locus YFR019W, strain FAB1, hits give low values
[22] = locus YFR028C, strain CDC14, hits give low values
[23] = locus YGR040W, strain KSS1, hits give low values
[24] = locus YGR052W, strain FMP48, hits give low values
[25] = locus YGR092W, strain DBF2, hits give low values
[26] = locus YHR030C, strain SLT2, hits give low values
[27] = locus YHR079C, strain IRE1, hits give low values
[28] = locus YHR082C, strain KSP1, hits give low values
[29] = locus YHR205W, strain SCH9, hits give low values
[30] = locus YIL147C, strain SLN1, hits give low values
[31] = locus YJL095W, strain BCK1, hits give low values
[32] = locus YJL128C, strain PBS2, hits give low values
[33] = locus YJL157C, strain FAR1, hits give low values
[34] = locus YJR016C, strain ILV3, hits give low values
[35] = locus YJR066W, strain TOR1 (second series), hits give low values
[36] = locus YJR066W, strain TOR1, hits give low values
[37] = locus YKL048C, strain ELM1, hits give low values
[38] = locus YKL067W, strain YNK1, hits give low values
[39] = locus YKL101W, strain HSL1, hits give low values
[40] = locus YKL193C, strain SDS22, hits give low values
[41] = locus YKL203C, strain TOR2, hits give low values
[42] = locus YLR113W, strain HOG1, hits give low values
[43] = locus YLR133W, strain CKI1, hits give low values
[44] = locus YLR403W, strain SFP1, hits give low values
[45] = locus YML070W, strain DAK1, hits give low values
[46] = locus YMR001C, strain CDC5, hits give low values
[47] = locus YMR205C, strain PFK2 (second series), hits give low values
[48] = locus YMR277W, strain FCP1, hits give low values
[49] = locus YNL006W, strain LST8, hits give low values
[50] = locus YNL020C, strain ARK1, hits give low values
[51] = locus YNL161W, strain CBK1, hits give low values
[52] = locus YNL183C, strain NPR1, hits give low values
[53] = locus YNL207W, strain RIO2, hits give low values
[54] = locus YNL222W, strain SSU72, hits give low values
[55] = locus YNL307C, strain MCK1 (second series), hits give low values
[56] = locus YOL078W, strain AVO1, hits give low values
[57] = locus YOL136C, strain PFK27, hits give low values
[58] = locus YOR061W, strain CKA2, hits give low values
[59] = locus YOR119C, strain RIO1, hits give low values
[60] = locus YOR231W, strain MKK1, hits give low values
[61] = locus YOR329C, strain SCD5, hits give low values
[62] = locus YPL031C, strain PHO85, hits give low values
[63] = locus YPL153C, strain RAD53, hits give low values
[64] = locus YPL204W, strain HRR25, hits give low values
[65] = locus YPL209C, strain IPL1, hits give low values
[66] = locus YPL256C, strain CLN2, hits give low values
[67] = locus YPR025C, strain CCL1, hits give low values
[68] = locus YPR106W, strain ISR1, hits give low values
[69] = locus YPR111W, strain DBF20, hits give low values
[70] = strain NNK1, hits give low values
[71] = strain TSCII, hits give low values

Measured: normalized growth

O=C(c1ccc(Cl)cc1)N(Cc1ccccc1)Cc1cccnc1
inactive: [1] 0.994 | [2] 0.985 | [3] 0.989 | [4] 0.979 | [5] 0.986 | [6] 0.981 | [7] 0.989 | [8] 0.987 | [9] 0.98 | [10] 0.993 | [11] 0.866 | [12] 0.985 | [13] 0.987 | [14] 0.987 | [15] 0.886 | [16] 0.748 | [17] 0.868 | [18] 0.994 | [19] 0.996 | [20] 0.983 | [21] 0.801 | [22] 0.992 | [23] 0.874 | [24] 0.869 | [25] 0.865 | [26] 0.976 | [27] 0.96 | [28] 0.896 | [29] 0.918 | [30] 0.977 | [31] 0.862 | [32] 0.956 | [33] 0.845 | [34] 0.99 | [35] 0.853 | [36] 0.89 | [37] 0.965 | [38] 0.885 | [39] 0.905 | [40] 0.987 | [41] 0.944 | [42] 0.884 | [43] 0.905 | [44] 0.864 | [45] 0.859 | [46] 0.991 | [47] 0.885 | [48] 0.989 | [49] 1.01 | [50] 0.885 | [51] 0.994 | [52] 0.909 | [53] 0.986 | [54] 0.989 | [55] 0.885 | [56] 0.994 | [57] 0.877 | [58] 0.828 | [59] 0.915 | [60] 0.912 | [61] 0.991 | [62] 0.877 | [63] 0.851 | [64] 0.885 | [65] 0.988 | [66] 0.966 | [67] 0.984 | [68] 0.995 | [69] 0.998 | [70] 0.991 | [71] 0.995

O=C(c1cccs1)N(Cc1cccnc1)Cc1ccc(Cl)cc1Cl
inactive: [1] 0.979 | [2] 0.966 | [3] 0.961 | [4] 0.955 | [5] 0.964 | [6] 0.968 | [7] 0.961 | [8] 0.97 | [9] 0.96 | [10] 0.96 | [11] 0.94 | [12] 0.96 | [13] 0.968 | [14] 0.96 | [15] 0.934 | [16] 0.887 | [17] 0.946 | [18] 0.96 | [19] 0.97 | [20] 0.966 | [21] 0.918 | [22] 0.965 | [23] 0.92 | [24] 1.01 | [25] 0.984 | [27] 1.21 | [28] 1.07 | [29] 0.971 | [30] 0.964 | [31] 1.04 | [32] 0.939 | [33] 0.95 | [34] 0.971 | [35] 0.941 | [36] 1.1 | [37] 0.963 | [38] 0.938 | [39] 0.929 | [40] 0.969 | [41] 1.02 | [42] 1 | [43] 0.945 | [44] 0.965 | [45] 0.929 | [46] 0.966 | [47] 0.944 | [48] 0.974 | [49] 0.967 | [50] 0.947 | [51] 0.968 | [52] 1.04 | [53] 0.969 | [54] 0.957 | [55] 0.955 | [56] 0.962 | [57] 0.906 | [58] 0.929 | [59] 0.978 | [60] 0.997 | [61] 0.972 | [62] 0.927 | [63] 0.937 | [64] 0.902 | [65] 0.969 | [67] 0.965 | [68] 0.969 | [69] 0.955 | [70] 0.975 | [71] 0.966
active: [26] 1.22 [resistant] | [66] 1.15 [resistant]

O=S(=O)(c1ccc(Cl)cc1)N(Cc1cccnc1)Cc1ccc(Cl)cc1Cl
active: [15] 0.537 | [16] 0.469 | [17] 0.57 | [21] 0.727 | [23] 0.518 | [24] 0.543 | [26] 0.465 | [31] 0.273 | [35] 0.586 | [36] 0.46 | [41] 0.408 | [42] 0.54 | [44] 0.549 | [45] 0.673 | [47] 0.713 | [52] 0.47 | [59] 0.428 | [62] 0.478 | [63] 0.42 | [64] 0.526 | [66] 0.674
inactive: [1] 0.951 | [2] 0.966 | [3] 0.962 | [4] 0.95 | [5] 0.969 | [6] 0.968 | [7] 0.96 | [8] 0.967 | [9] 0.946 | [10] 0.929 | [11] 0.732 | [12] 0.924 | [13] 0.928 | [14] 0.938 | [18] 0.947 | [19] 0.942 | [20] 0.963 | [22] 0.94 | [25] 0.704 | [27] 0.55 | [28] 0.7 | [29] 0.583 | [30] 0.939 | [32] 0.958 | [33] 0.715 | [34] 0.949 | [37] 0.89 | [38] 0.745 | [39] 0.799 | [40] 0.941 | [43] 0.767 | [46] 0.963 | [48] 0.932 | [49] 0.959 | [50] 0.743 | [51] 0.968 | [53] 0.913 | [54] 0.961 | [55] 0.68 | [56] 0.946 | [57] 0.711 | [58] 0.787 | [60] 0.593 | [61] 0.96 | [65] 0.949 | [67] 0.952 | [68] 0.962 | [69] 0.975 | [70] 0.948 | [71] 0.927

CC(C)(C)C(=O)N(Cc1cccnc1)Cc1ccc(Cl)cc1Cl
inactive: [1] 0.998 | [2] 0.988 | [3] 1 | [4] 0.986 | [5] 0.995 | [6] 0.992 | [7] 0.992 | [8] 0.985 | [9] 0.982 | [10] 0.997 | [11] 0.914 | [12] 0.993 | [13] 0.991 | [14] 1 | [15] 0.948 | [16] 0.842 | [17] 0.948 | [18] 0.998 | [19] 0.996 | [20] 0.993 | [21] 0.9 | [22] 1 | [23] 0.928 | [24] 1.01 | [25] 0.936 | [26] 1.07 | [27] 1.01 | [28] 1.02 | [29] 0.935 | [30] 0.983 | [31] 1.04 | [32] 0.96 | [33] 0.909 | [34] 0.998 | [35] 0.909 | [36] 0.995 | [37] 0.973 | [38] 0.938 | [39] 0.943 | [40] 0.995 | [41] 0.99 | [42] 1.02 | [43] 0.952 | [44] 0.913 | [45] 0.907 | [46] 0.995 | [47] 0.936 | [48] 0.996 | [49] 1 | [50] 0.934 | [51] 0.997 | [52] 1.02 | [53] 1 | [54] 0.993 | [55] 0.963 | [56] 1 | [57] 0.919 | [58] 0.906 | [59] 0.988 | [60] 1.02 | [61] 0.996 | [62] 0.925 | [63] 0.917 | [64] 0.927 | [65] 0.989 | [66] 1.02 | [67] 0.995 | [68] 0.992 | [69] 0.997 | [70] 0.993 | [71] 0.996
